Of roughly 8,800 targets only a part is listed; those with a hit were picked by preference. About 0.5% of all pairs of compound and target were hits.
Each target was assayed with CC[C@@H]1C(=O)N(C)c2cnc(Nc3ccc(C(=O)N[C@H]4CC[C@H](N5CCN(CC6CC6)CC5)CC4)cc3OC)nc2N1C(C)C [volasertib] (assay: log2 fold change, soluble protein after heating vs DMSO (PISA); higher = thermal stabilisation; K562 lysate, 10 uM; active = over 0.2 and 3.5 SD of the protein, either way, in both replicates (recomputed)).
Outline: (§1)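 Quantification was by TMTpro 16plex LC-MS/MS with equalised channel sums, applied to the supernatant after 21,000xg for 90 min. Samples were crude K562 extract at 1 mg/mL protein in PBS pH 7.4 with 1 mM MgCl2, treated with 10 μM compound for 30 min, heated for 3 min across 48°C-58°C, pooled and brought to 0.5% NP-40 at 4°C. Values are log-two fold changes in thermal stability relative to solvent controls, from duplicates.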

Sequence of UniProt P78347 (P78347 whole entry, looked up): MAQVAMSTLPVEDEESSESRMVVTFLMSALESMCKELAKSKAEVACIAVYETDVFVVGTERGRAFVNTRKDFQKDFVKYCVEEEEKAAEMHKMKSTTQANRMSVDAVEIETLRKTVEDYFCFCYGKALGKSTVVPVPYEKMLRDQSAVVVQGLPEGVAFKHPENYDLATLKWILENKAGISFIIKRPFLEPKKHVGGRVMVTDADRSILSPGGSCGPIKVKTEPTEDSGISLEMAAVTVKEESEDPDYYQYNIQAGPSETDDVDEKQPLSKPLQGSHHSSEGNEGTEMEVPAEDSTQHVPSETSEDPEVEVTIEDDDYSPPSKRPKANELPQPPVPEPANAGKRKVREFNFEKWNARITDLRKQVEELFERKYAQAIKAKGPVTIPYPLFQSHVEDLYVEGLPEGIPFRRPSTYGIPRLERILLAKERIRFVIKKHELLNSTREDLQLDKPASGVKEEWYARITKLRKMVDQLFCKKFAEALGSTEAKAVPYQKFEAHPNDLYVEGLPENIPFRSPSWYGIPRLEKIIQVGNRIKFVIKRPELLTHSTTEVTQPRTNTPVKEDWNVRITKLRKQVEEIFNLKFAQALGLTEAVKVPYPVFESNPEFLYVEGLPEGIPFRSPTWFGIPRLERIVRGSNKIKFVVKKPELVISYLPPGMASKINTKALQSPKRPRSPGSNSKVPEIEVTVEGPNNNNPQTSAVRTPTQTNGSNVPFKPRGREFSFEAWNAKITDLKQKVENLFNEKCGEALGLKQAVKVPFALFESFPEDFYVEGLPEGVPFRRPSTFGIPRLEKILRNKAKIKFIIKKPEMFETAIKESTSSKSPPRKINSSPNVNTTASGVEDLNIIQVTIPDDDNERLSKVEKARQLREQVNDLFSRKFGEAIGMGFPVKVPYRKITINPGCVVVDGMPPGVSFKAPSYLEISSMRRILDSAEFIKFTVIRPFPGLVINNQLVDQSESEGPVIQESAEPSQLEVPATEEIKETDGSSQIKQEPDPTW
Sequence of UniProt Q8NC54 (Q8NC54 whole entry, looked up): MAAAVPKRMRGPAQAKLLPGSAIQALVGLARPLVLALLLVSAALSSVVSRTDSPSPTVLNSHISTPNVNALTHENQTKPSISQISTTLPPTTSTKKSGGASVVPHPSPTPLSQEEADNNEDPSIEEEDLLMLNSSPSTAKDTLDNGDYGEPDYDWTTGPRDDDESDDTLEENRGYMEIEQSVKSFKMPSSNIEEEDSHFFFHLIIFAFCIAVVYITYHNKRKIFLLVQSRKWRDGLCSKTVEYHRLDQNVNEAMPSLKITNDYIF
Sequence of UniProt Q92759 (Q92759 whole entry, looked up): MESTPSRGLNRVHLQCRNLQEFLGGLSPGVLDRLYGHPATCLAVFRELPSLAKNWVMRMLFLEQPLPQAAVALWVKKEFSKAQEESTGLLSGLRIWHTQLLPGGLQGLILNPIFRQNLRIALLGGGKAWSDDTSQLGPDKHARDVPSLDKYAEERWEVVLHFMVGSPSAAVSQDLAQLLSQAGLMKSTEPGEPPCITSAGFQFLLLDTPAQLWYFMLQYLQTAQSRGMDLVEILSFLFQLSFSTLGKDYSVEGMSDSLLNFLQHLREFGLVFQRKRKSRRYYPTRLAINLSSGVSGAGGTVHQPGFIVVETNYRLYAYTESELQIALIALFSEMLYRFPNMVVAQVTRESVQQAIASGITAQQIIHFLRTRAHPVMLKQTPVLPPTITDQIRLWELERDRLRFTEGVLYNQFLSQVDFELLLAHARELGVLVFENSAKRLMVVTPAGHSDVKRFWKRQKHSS
Sequence of UniProt Q5T447 (Q5T447 whole entry, looked up): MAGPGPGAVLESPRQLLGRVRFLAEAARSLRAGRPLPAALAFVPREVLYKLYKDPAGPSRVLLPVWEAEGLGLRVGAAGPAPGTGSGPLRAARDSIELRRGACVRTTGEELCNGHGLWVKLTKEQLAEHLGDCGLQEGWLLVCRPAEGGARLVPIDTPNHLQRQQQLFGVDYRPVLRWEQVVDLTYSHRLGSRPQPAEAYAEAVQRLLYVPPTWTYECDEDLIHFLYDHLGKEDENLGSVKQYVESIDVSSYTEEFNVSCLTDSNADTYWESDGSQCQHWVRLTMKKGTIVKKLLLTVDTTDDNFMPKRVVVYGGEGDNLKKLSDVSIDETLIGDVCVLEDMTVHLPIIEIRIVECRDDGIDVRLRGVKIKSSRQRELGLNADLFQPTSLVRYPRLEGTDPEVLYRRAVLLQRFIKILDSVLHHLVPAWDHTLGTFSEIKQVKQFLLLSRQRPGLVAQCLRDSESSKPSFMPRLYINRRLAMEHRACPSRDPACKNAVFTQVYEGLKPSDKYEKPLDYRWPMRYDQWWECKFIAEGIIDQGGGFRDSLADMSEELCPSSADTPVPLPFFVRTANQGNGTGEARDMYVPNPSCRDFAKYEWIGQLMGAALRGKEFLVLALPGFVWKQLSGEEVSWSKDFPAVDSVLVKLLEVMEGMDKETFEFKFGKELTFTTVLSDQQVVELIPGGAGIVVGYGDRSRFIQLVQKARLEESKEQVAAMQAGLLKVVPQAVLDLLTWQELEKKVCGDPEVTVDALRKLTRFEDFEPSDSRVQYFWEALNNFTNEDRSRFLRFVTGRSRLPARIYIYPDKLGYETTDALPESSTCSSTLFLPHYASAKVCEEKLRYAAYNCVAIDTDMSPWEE
Sequence of UniProt Q9P2X3 (Q9P2X3 whole entry, looked up): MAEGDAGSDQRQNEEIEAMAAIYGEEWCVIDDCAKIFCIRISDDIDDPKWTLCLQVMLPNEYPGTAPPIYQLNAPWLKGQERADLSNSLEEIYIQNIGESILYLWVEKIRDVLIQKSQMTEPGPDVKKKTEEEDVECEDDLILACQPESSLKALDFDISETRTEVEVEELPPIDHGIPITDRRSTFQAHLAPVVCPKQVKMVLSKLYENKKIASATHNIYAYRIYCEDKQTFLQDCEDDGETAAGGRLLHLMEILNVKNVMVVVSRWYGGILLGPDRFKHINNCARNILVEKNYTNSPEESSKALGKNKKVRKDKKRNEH
Sequence of UniProt Q9NSE4 (Q9NSE4 whole entry, looked up): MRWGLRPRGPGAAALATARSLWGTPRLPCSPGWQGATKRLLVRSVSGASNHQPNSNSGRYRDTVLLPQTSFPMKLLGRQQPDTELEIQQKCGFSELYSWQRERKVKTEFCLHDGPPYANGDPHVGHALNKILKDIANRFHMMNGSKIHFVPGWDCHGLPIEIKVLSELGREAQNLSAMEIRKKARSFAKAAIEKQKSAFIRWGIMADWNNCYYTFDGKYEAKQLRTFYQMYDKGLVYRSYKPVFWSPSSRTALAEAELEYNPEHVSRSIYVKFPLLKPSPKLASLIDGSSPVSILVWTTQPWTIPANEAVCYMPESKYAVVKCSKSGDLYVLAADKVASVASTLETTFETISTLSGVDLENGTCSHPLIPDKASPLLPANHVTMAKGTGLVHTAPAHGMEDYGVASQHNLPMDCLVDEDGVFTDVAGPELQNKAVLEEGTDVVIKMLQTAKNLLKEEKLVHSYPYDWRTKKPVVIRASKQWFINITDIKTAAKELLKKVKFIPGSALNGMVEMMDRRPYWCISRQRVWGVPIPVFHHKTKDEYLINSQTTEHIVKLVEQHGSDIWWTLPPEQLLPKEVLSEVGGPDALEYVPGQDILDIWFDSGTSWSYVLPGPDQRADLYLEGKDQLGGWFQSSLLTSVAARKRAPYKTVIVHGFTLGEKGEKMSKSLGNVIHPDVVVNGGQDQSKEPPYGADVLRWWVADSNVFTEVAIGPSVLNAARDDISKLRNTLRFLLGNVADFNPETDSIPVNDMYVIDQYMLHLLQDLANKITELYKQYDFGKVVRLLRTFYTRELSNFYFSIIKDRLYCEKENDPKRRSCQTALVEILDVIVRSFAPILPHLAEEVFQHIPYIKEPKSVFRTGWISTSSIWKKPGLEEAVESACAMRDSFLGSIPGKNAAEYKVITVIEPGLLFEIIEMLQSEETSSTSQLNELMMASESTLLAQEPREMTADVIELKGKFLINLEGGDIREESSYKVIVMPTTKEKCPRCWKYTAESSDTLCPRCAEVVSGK
Sequence of UniProt Q99714 (Q99714 whole entry, looked up): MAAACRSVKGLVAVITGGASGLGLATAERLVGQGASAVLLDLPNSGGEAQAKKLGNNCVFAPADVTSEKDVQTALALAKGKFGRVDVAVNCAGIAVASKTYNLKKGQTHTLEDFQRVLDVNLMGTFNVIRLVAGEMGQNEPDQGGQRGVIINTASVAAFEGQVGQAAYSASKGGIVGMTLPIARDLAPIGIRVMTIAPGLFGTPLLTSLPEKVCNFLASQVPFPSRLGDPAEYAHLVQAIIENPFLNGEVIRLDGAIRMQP
Sequence of UniProt Q9Y6M1 (Q9Y6M1 whole entry, looked up): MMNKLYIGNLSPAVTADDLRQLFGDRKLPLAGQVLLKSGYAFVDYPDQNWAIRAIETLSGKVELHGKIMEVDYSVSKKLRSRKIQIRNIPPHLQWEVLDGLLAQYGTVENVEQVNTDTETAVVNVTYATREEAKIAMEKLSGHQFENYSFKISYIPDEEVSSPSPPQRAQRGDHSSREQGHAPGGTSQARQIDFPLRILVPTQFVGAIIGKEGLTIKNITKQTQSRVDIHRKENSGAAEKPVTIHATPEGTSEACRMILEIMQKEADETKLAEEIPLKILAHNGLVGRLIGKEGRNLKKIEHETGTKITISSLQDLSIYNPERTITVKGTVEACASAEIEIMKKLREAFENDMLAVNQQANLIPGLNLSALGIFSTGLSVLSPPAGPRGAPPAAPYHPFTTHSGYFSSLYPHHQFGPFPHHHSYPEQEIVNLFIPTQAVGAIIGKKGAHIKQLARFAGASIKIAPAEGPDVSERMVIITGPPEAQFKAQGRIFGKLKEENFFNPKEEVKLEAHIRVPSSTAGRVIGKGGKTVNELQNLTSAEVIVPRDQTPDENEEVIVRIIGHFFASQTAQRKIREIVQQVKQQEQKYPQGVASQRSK
Sequence of UniProt Q03013 (Q03013 whole entry, looked up): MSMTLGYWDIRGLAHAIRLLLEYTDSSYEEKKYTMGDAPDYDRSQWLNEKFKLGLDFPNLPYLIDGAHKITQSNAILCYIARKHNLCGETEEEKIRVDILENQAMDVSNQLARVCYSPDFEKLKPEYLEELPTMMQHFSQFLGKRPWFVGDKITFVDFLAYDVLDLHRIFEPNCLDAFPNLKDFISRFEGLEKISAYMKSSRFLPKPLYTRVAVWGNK

| Target | log2 fold change |
| --- | --- |
| GTF2H4 (UniProt Q92759) | -0.046 (inactive) |
| GSTZ1 (UniProt G3V4T6) | -0.02 (inactive) |
| HDAC2 (UniProt Q92769) | -0.009 (inactive) |
| HEATR6 (UniProt Q6AI08) | -0.019 (inactive) |
| H4C1 (UniProt P62805) | 0.027 (inactive) |
| HECTD3 (UniProt Q5T447) | -0.024 (inactive) |
| KCT2 (UniProt Q8NC54) | -0.001 (inactive) |
| GPX4 (UniProt P36969) | -0.038 (inactive) |
| IARS2 (UniProt Q9NSE4) | 0.312 (active) |
| GTF2H1 (UniProt P32780) | -0.028 (inactive) |
| GSTM4 (UniProt Q03013) | 0.03 (inactive) |
| IMPACT (UniProt Q9P2X3) | 0.053 (inactive) |
| IGF2BP2 (UniProt Q9Y6M1) | -0.049 (inactive) |
| GON4L (UniProt Q3T8J9) | -0.018 (inactive) |
| HK1 isoform 2 (UniProt P19367) | -0.004 (inactive) |
| GTF2I (UniProt P78347) | -0.036 (inactive) |
| KEAP1 (UniProt Q14145) | -0.001 (inactive) |
| ISOC2 (UniProt Q96AB3) | 0.013 (inactive) |

| Target | log2 fold change |
| --- | --- |
| HSD17B10 (UniProt Q99714) | -0.015 (inactive) |
| IRAK4 (UniProt Q9NWZ3) | -0.022 (inactive) |
| IMMT (UniProt Q16891) | 0.015 (inactive) |
| IARS (UniProt P41252) | -0.079 (inactive) |
| IMPDH2 (UniProt P12268) | 0.012 (inactive) |
| GNE isoform 2 (UniProt Q9Y223) | -0.095 (inactive) |
| GTPBP2 (UniProt Q9BX10) | -0.104 (inactive) |
| HSPB1 (UniProt P04792) | -0.02 (inactive) |
| INTS1 (UniProt Q8N201) | -0.033 (inactive) |
| HSPA8 (UniProt P11142) | -0.003 (inactive) |
| HAUS3 (UniProt Q68CZ6) | -0.048 (inactive) |
| GRB10 (UniProt Q13322) | -0.103 (inactive) |
| HARS (UniProt P12081) | -0.006 (inactive) |
| GMIP (UniProt Q9P107) | 0 (inactive) |
| HK2 (UniProt P52789) | -0.049 (inactive) |
| IRAK1 (UniProt P51617) | -0.134 (inactive) |
| GSTCD (UniProt Q8NEC7) | -0.05 (inactive) |
| HDAC3 (UniProt O15379) | -0.003 (inactive) |

Each target was assayed with CCn1c(C(=O)N(C2CC2)C2CC2)cc2c3c(ncn3C)c(Nc3cc(C)n(C)n3)nc21 in the same assay as above.
Outline: as §1

| Target | log2 fold change |
| --- | --- |
| GTF2H4 (UniProt Q92759) | 0.028 (inactive) |
| GSTZ1 (UniProt G3V4T6) | -0.029 (inactive) |
| HDAC2 (UniProt Q92769) | 0.002 (inactive) |
| HEATR6 (UniProt Q6AI08) | 0.073 (inactive) |
| H4C1 (UniProt P62805) | 0.079 (inactive) |
| HECTD3 (UniProt Q5T447) | 0.018 (inactive) |
| KCT2 (UniProt Q8NC54) | -0.038 (inactive) |
| GPX4 (UniProt P36969) | 0.013 (inactive) |
| IARS2 (UniProt Q9NSE4) | -0.013 (inactive) |
| GTF2H1 (UniProt P32780) | -0.028 (inactive) |
| GSTM4 (UniProt Q03013) | 0.009 (inactive) |
| IMPACT (UniProt Q9P2X3) | 0.133 (inactive) |
| IGF2BP2 (UniProt Q9Y6M1) | 0.02 (inactive) |
| GON4L (UniProt Q3T8J9) | 0.02 (inactive) |
| HK1 isoform 2 (UniProt P19367) | 0.014 (inactive) |
| GTF2I (UniProt P78347) | 0.005 (inactive) |
| KEAP1 (UniProt Q14145) | -0.016 (inactive) |
| ISOC2 (UniProt Q96AB3) | -0.043 (inactive) |

| Target | log2 fold change |
| --- | --- |
| HSD17B10 (UniProt Q99714) | -0.022 (inactive) |
| IRAK4 (UniProt Q9NWZ3) | 0.063 (inactive) |
| IMMT (UniProt Q16891) | 0.015 (inactive) |
| IARS (UniProt P41252) | 0.048 (inactive) |
| IMPDH2 (UniProt P12268) | 0.039 (inactive) |
| GNE isoform 2 (UniProt Q9Y223) | 0.039 (inactive) |
| GTPBP2 (UniProt Q9BX10) | 0.043 (inactive) |
| HSPB1 (UniProt P04792) | 0.01 (inactive) |
| INTS1 (UniProt Q8N201) | 0.007 (inactive) |
| HSPA8 (UniProt P11142) | 0.002 (inactive) |
| HAUS3 (UniProt Q68CZ6) | 0.002 (inactive) |
| GRB10 (UniProt Q13322) | 0.012 (inactive) |
| HARS (UniProt P12081) | 0.012 (inactive) |
| GMIP (UniProt Q9P107) | -0.005 (inactive) |
| HK2 (UniProt P52789) | 0.023 (inactive) |
| IRAK1 (UniProt P51617) | 0.041 (inactive) |
| GSTCD (UniProt Q8NEC7) | 0.011 (inactive) |
| HDAC3 (UniProt O15379) | 0.001 (inactive) |
